# Assay results: PMC4336329 (PLoS ONE, 2015)
# The whole screen tested about 310,000 compounds, of which about 2,200 (0.71%) showed an effect of 50% or more. Effects have a minus sign here. Shown is part of a subset that was picked to be rich in strong results.
# Target: human ether-à-go-go-related gene (hERG) potassium channel (human, UniProt Q12809)
# Test: primary screen, population patch clamp on CHO cells stably expressing hERG; higher = less effect of the substance
# Chain of human ether-à-go-go-related gene (hERG) potassium channel (Q12809 whole entry, looked up): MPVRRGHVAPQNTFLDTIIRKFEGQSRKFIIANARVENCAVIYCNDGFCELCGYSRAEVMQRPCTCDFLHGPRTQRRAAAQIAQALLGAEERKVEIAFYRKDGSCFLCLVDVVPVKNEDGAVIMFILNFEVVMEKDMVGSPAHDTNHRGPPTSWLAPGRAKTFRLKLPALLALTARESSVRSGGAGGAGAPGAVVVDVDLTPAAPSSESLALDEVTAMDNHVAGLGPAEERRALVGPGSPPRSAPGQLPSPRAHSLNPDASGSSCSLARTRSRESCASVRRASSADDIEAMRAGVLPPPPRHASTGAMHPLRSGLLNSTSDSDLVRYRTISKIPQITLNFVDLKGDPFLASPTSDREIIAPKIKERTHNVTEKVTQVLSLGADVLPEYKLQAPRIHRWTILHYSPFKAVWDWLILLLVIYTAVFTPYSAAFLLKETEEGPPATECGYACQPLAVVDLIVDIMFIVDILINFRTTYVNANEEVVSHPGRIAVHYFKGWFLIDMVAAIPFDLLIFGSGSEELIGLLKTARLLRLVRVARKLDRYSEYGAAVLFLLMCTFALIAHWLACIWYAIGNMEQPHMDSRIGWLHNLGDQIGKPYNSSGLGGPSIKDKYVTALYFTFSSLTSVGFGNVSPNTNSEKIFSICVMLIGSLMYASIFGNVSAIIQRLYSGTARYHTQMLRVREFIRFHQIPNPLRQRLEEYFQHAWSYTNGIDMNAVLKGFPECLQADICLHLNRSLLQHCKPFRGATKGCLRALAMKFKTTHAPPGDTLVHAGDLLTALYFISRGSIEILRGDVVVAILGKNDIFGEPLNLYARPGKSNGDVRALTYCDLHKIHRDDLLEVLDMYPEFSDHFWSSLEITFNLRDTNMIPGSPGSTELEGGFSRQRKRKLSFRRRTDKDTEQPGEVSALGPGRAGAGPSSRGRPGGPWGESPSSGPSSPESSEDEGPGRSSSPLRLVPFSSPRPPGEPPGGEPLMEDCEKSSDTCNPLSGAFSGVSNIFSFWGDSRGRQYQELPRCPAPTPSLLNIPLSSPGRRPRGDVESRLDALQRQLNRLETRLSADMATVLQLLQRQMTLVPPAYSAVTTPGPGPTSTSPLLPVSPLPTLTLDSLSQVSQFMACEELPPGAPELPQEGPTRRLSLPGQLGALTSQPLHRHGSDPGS
row,SMILES,"hERG current change (%, negative = inhibition) at 1uM [%]"
1,Cc1nc2c(-c3ccccc3)c[nH]n2c(=O)c1Cc1ccccc1,13.3
2,COCCNC(=S)N(CCN(C)C)Cc1cc2cc3c(cc2[nH]c1=O)OCO3,15.5
3,Br.CCn1c2c(c(=N)c3c1CCC3)CCCC2,4.22
4,O=C(NCCN1CCOCC1)/C(=C/c1ccccc1)NC(=O)c1ccccc1,3.35
5,Cc1cccc(NC(=O)c2cc3c(=O)n4ccccc4nc3n(CC(C)C)c2=N)c1,-52.2
6,CCOc1ccc(S(=O)(=O)NCCCN2CCOCC2)cc1,9.88
7,CN/C=C(/Cl)P(=O)(OC(C)C)OC(C)C,11
8,Cn1cnnc1SCC(=O)NCc1cccc(C(F)(F)F)c1,24.1
9,Cc1ccc(OCc2nnc(NC(=O)c3ccco3)s2)c(C)c1,17.8
10,CN1CCN(CC(O)COc2ccc(OCC(O)CN3CCN(C)CC3)cc2)CC1 (stereo not shown),10.2
11,COc1cccc(CN2CCN(Cc3cccc4nonc34)CC2CCO)c1 (stereo not shown),-24
12,OC(CNCCNc1ncccc1C(F)(F)F)COc1ccc(F)cc1 (stereo not shown),-25.6
13,O=C(CNC(=O)c1ccc(F)cc1)c1ccc(Cl)cc1,19.6
14,CCOC(=O)Cc1csc(NC(=O)/C=C\c2ccccc2Cl)n1,7.16
15,CCOC(=O)COc1ccc(CCNC(C)=O)cc1,17.8
16,O=C(CSc1nnc(-c2cccnc2)n1-c1ccc(F)cc1)NCc1ccc2c(c1)OCO2,-54.5
17,COCCn1nnnc1C(c1ccc(OC)c(OC)c1)N1CCN(c2nc3ccccc3s2)CC1 (stereo not shown),2.83
18,CC(=O)[O-].[K+].c1ccc2c(c1)OCCOCCOc1ccccc1OCCOCCO2,-80.7
19,COc1ccc(NC(=O)CN2CCN(S(=O)(=O)c3ccc(Cl)cc3)CC2)cc1,-64.1
20,COC(=O)/C=c1/s/c(=C(/C#N)C(=O)N2CCCCC2)n(-c2ccccc2)c1=O,9.76
21,Cc1c(C(=O)N2CCN(CCc3ccccn3)CC2)oc2ccc(F)cc12,-61.3
22,Cc1cccc(CN2CCN(CC(=O)NCc3ccc(F)cc3)C2=O)c1,7.12

row,SMILES,"hERG current change (%, negative = inhibition) at 1uM [%]"
1,N#Cc1nc(COc2ccccc2)oc1N1CCN(Cc2ccccc2)CC1,-3.01
2,CCOC(=O)c1ccc(NC(=S)N(CCCN(CC)CC)Cc2ccco2)cc1,-57.9
3,CC(C)n1c(N)c(C#N)c2ccc([N+](=O)[O-])cc2c1=O,-6.91
4,CCOc1ccccc1CN1CCN(Cc2[nH]c3ccccc3c2C)CC1CCO (stereo not shown),-13
5,CCOC(=O)N1CCN(c2nc(-c3ccc(Cl)cc3)cs2)CC1,-8.51
6,CC(=O)n1cc(/C=N/NC(=O)c2cccc(O)c2)c2ccccc21,13.7
7,COc1ccc(C(=O)NC(=O)NC2(C(Cl)(Cl)Cl)OCCO2)cc1,8.1
8,O=C(CSc1nc2ccccc2c(=O)n1Cc1ccco1)N1CCCC1,-81.3
9,CC(CN1CCC(n2nccc2NC(=O)C2CCCC2)CC1)c1ccccc1 (stereo not shown),2.95
10,COc1ccc(CC(O)CC2c3c(cc4c(c3OC)OCO4)CCN2C)cc1.Cl (stereo not shown),-51.8
11,CCCN1C2=NCCCN2c2ccccc21.Cl,7.07
12,Cc1cc(N2CCC(C)CC2)nc2ccc(N3C(=O)CCC3=O)cc12,9.64
13,O=C(O)C(=O)O.c1ccc(-c2ccccc2OCCCN2CCCCCC2)cc1,-52.7
14,Cc1cc(N2CCCC2)nc2ccc(NC(=S)NCCCOC(C)C)cc12,-78.6
15,CCCCCn1c(N)c(C(=O)NCCN2CCOCC2)c2nc3ccccc3nc21,-0.506
16,O=C(Nc1cc(=O)[nH]c2ncnn12)c1ccc(Cl)cc1Cl,-2.66
17,CCOC(=O)c1ccc(NCc2cccnc2)cc1,8.24
18,O=C1OCCC1Sc1nnc(-c2ccc3c(c2)OCO3)n1-c1ccccc1 (stereo not shown),4.75
19,CCC(=O)OC1(c2ccccc2)C(C)CN(C)CC1C.Cl (stereo not shown),8.82
20,Cc1ccc(S(=O)(=O)N2CCN(C(=O)c3nn(C(C)C)c(=O)c4ccccc34)CC2)cc1C,5.96
21,C#CCOCCOCCOCCNc1nc(N2CCN(C(=O)[C@H](Cc3ccc(O)cc3)n3cc([C@@H](N)C(C)CC)nn3)CC2)nc(N2CCN(C(=O)[C@H](CCCCN)n3cc([C@@H](N)CO)nn3)CC2)n1.Cl (stereo partly shown),12.4
22,Cc1sc2ncnc(N3CCC(C(=O)N(C)CC(=O)Nc4ccccc4Br)CC3)c2c1C,-8.93

row,SMILES,"hERG current change (%, negative = inhibition) at 1uM [%]"
1,COc1ccc(-n2c(O)c(/C=C3\C=Nc4ccc(Br)cc43)c(=O)[nH]c2=O)cc1,12
2,COc1ccc(N=C2SCCCN2C)cc1.I,15.8
3,Cc1ccc(N=C2NC(=O)C(CC(=O)O)S2)cc1 (stereo not shown),8.56
4,COc1ccc(OC)c(NC(=O)C2CCCN(S(=O)(=O)c3ccc(-n4cnnn4)cc3)C2)c1 (stereo not shown),5.12
5,Cl.N=c1n(Cc2ccccc2)c2ccccc2n1CC(O)COc1ccccc1 (stereo not shown),-55.8
6,CCOC(=O)c1c2n(c3c(NCc4ccccc4)ncnc13)CCCC2,-70.3
7,CCc1ccccc1NC(=O)Nc1c(C)n(C)n(-c2ccccc2)c1=O,-14.2
8,O=C(Cc1ccc(Cl)cc1)NCC(=O)N1CCCCCC1,4.89
9,CCOc1ccc(CN2CCN(CCCc3ccccc3)C(CCO)C2)cc1 (stereo not shown),-75.8
10,COc1cccc(OC)c1C(=O)Nc1nc2ccc([N+](=O)[O-])cc2s1,16.1
11,CCOC(=O)C1(CC2CC2)CCN(Cc2cn[nH]c2-c2cccc(F)c2)CC1,-57.6
12,Cc1cccc(C(=O)NC(=S)Nc2ccccc2C(=O)O)c1,6.08
13,CCOC(=O)C(C(=O)OCC)C(Nc1cccc(Br)c1)c1ccccc1 (stereo not shown),14.1
14,O=C(c1cccc([N+](=O)[O-])c1)N1CCN(C/C=C/c2ccccc2)CC1,-21
15,OCCC1CN(Cc2cccn2-c2cccnc2)CCN1Cc1ccccc1 (stereo not shown),-7.57
16,Cc1ccc(S(=O)(=O)Nc2ccc3c(c2)nc(CCN2CCCCC2)n3C)cc1,-29.7
17,Cc1ccc(S(=O)(=O)N2CCCC2C(=O)NCc2ccco2)cc1 (stereo not shown),8.74
18,Cc1ccccc1CSc1ccc2nnc(-c3ccccn3)n2n1,-50.9
19,O=C(CS(=O)(=O)Cc1ccccc1)Nc1ncccn1,13
20,Nc1nc(CN2CCN(C(=O)c3ccco3)CC2)nc(Nc2cccc(Cl)c2)n1,-76.3
21,O=C(NNc1c(Cl)cccc1Cl)C1CCC1,13.3
22,COc1ccc(-c2ccc(S(=O)(=O)n3nc(OC(=O)c4cccs4)cc3N)cc2)cc1,8.64

row,SMILES,"hERG current change (%, negative = inhibition) at 1uM [%]"
1,C=CCn1c(SCC(=O)N2CCCC2=O)nc2sc(CC)cc2c1=O,-20
2,Cc1cccc(-n2ncc3c(NC(C)C)ncnc32)c1,12.7
3,CCN1/C(=C(\O)c2ccccc2)C(=O)c2ccccc2S1(=O)=O,13.6
4,CCc1ccc2oc(-c3ccc(OC)cc3)cc(=[NH+]c3cccc(C(=O)O)c3)c2c1.F[B-](F)(F)F,4.56
5,OCC1(Cc2cccc(F)c2)CCN(Cc2cccc3nccnc23)CC1,-19.8
6,CCn1cc(CCCC(=O)NCc2ccc(OC)cc2)c2ccccc21,15.1
7,COc1cc(OC)cc(C(=O)OCC(=O)N(C)c2ccccc2)c1,9.32
8,Nc1nc(CN2CCN(Cc3ccccc3)CC2)nc(Nc2ccccc2)n1,-56.3
9,CN(CC(=O)Nc1cccc(F)c1)C(=O)c1cc(S(=O)(=O)N2CCCCC2)ccc1N1CCOCC1,3.68
10,CCN(C(=O)c1cc2c(=O)n3ccccc3nc2n1CCCOC)C1CCCCC1,2.38
11,CCN(CC)S(=O)(=O)c1ccc(S(=O)(=O)N2CCN(CCC#N)CC2)cc1,8.96
12,CCOCCCN(C)C1CCN(C(=O)c2oc3ccccc3c2NC(=O)COc2ccc(F)cc2)CC1,-85.9
13,Cl.Nc1ccc2c(c1)OCCOCCOCCOCCOCCO2,-12.2
14,CCN(CC)CCNC(=O)c1[nH]c2ccc(OCc3ccccc3)cc2c1C,-61.3
15,O=C1NCCc2c1[nH]c1ccccc21,-4.21
16,CCNC(=S)N1CCN(c2ccc([N+](=O)[O-])cc2)CC1,-50.5
17,O=C(CCS(=O)(=O)Cc1ccccc1)N1CCc2ccccc2C1,8.69
18,COc1ccc(-c2nc(CS(=O)CC(=O)NCc3ccco3)c(C)o2)cc1 (stereo not shown),-1.89
19,COc1ccc(C2C(C(=O)NCc3ccccc3)=C(C)Nc3ncnn32)cc1OC (stereo not shown),13.9
